# Test results: PMC7826789 (International Journal of Molecular Sciences, 2021)
smiles,measurement,setting,value
COc1cc2ncnc(Nc3cccc(Cl)c3F)c2cc1O[C@H]1CC[C@H]([C@@H]2NCCNC2=O)CC1 [BI00133844],Kinases covered,SRC,SRC
CCCS(=O)(=O)Nc1ccc(F)c(-n2cc(-c3cncc(OC)c3)nn2)c1F [BI00865461],Kinases covered,SRMS,SRMS
COc1cc2ncn(-c3cc(OCC4CCCO4)c(C(N)=O)s3)c2cc1OC (centres unmarked) [GSK204607],Kinases covered,STK10,STK10
COc1ccc2cc(-c3c(-c4ccncc4)nc(-c4ccc(S(C)(=O)=O)cc4C)n3C)ccc2c1 [SB-633825],Kinases covered,STK10,STK10
CC(C)N1CC(=O)N(C)c2cnc(Nc3cccc(S(=O)(=O)CCN4CCOCC4)c3)nc21 [BI00009348],Kinases covered,STK16,STK16
same,Kinases covered,TAK1,TAK1
CNc1nc(-c2ccc3c(N)n[nH]c3c2)cc(N2C[C@@H](C(=O)Nc3ccccc3)CC[C@H]2C)n1 [GSK2298859],Kinases covered,STK17B,STK17B
C[C@@H]1CCNC(=O)c2cc3ccc(C(=O)Nc4nc5ccccc5n4CCCN(C)C)cc3n21 [BI00645435],Kinases covered,STK17B,STK17B
O=C(Nc1cccc(-c2nn3ncccc3c2-c2ccnc(Nc3cccnc3)n2)c1)c1c(F)cccc1F [GSK312879],Kinases covered,STK36,STK36
COC[C@@H](C)N[C@H]1CC[C@H](Nc2cc(-c3cccc(NCC4(C#N)CCOCC4)n3)c(Cl)cn2)CC1 [NVP-2],Kinases covered,TAOK3,TAOK3
CN(C)C/C=C/C(=O)Nc1ccc(C(=O)Nc2cccc(Nc3ncc(Cl)c(-c4c[nH]c5ccccc45)n3)c2)cc1 [THZ1],Kinases covered,TBK1,TBK1
